# Screening results (PubChem BioAssay)
# Most compounds without a hit are left out; they make up all but 3.7% or so of the library.
# Tb PYK inh = blocks Trypanosoma brucei pyruvate kinase. TbPYK enzyme, Kinase-Glo Plus ATP luminescence, 45 min. Potency, µM (doses to about 76.8 µM), for the others: at the highest dose activity, negative = inhibition, most hits filed as inhibitors. hit rate 0.12% among 410,000; also: nearly all actives have a fitted effect of over 50% in size
#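 T. brucei PYK with substrate was exposed to pin-transferred compounds across a concentration series, then started with 130 uM ADP (final). After 45 min at room temperature, Kinase-Glo Plus luminescence was read, normalized and curve-fitted.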
# Sm TGR block = inhibitors of Schistosoma mansoni thioredoxin glutathione reductase. Q962Y6. purified TGR, DTNB reduction, TNB absorbance 405 nm. Potency, µM (series often up to 114 µM), inactives show top-dose activity change, negative = inhibition, most hits filed as inhibitors. hit rate 3% among 360,000. AID 485364; also: nearly all actives have a fitted effect of over 60% in size
#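 First, TGR (20 nM dispensed) and NADPH were mixed with compound. Second, a 15 min room-temperature incubation followed. Third, further NADPH and then DTNB were added to start the reaction. Finally, TNB absorbance was monitored kinetically.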
# FMDV inh = antivirals against foot and mouth disease virus | FMDV antiviral cell-based qHTS | Potency, µM (highest dose often 57.9 µM), for inactives: top-dose activity change, negative = inhibition, hits mostly inhibitors | hit rate 1.2% among 410,000; calls by dose curve; tested in HEK293T cells; also: read-out not given here; nearly all actives have a fitted effect of over 45% in size
# RE007 growth inh = less growth of the S. pombe RE007 Vpr strain; S. pombe RE007 Vpr strain, BacTiter-Glo ATP luminescence, 24 h; Potency, µM (series often up to 92.2 µM), for inactives: at the highest dose activity change, negative = less growth, usual class: inhibitors; hit rate 0.21% among 360,000; active = well fitted falling curve with a large enough effect; inconclusive = small, poorly fitted or top-dose-only effect; inactive = no such curve, though single readings can be large or run the other way; also: nearly all actives have a fitted effect of over 50% in size
#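 Fission yeast RE007 carrying one integrated HIV-1 vpr copy, seeded at OD 0.01 in PMG+AL medium with 23 nL pinned compound. Grown 24 h at 30 degrees; viability read by BacTiter-Glo luminescence after 5 min.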
# Active calls of the source: *; ? = inconclusive; / = no result given; ! = a repeat was not active; [ ] = another dose, or the depositor's remark. Unless noted, calls follow the shape of the dose curve; as a rule, active = well fitted curve in the direction sought with a large enough effect; inconclusive = small, poorly fitted or top-dose-only effect, or another doubt; inactive = no such curve, though single readings can be large; an effect the other way counts as inactive or inconclusive. % is scaled to controls: 0 for no effect and ±100 for the full control effect; potency is read from the fitted curve at half-maximal effect.
SMILES,Tb PYK inh,Sm TGR block,FMDV inh,RE007 growth inh
Cn1nc([N+](=O)[O-])nc1Sc1cccc2cccnc12,-1.1%,0.0%,-27.2%,-9.6%
Cc1ccc(NC(=O)c2cnc3sc(N4CCOCC4)nn3c2=O)cc1N(C)C,-5.2%,-3.4%,31.6µM*,/
COC(=O)c1c(N2C(=O)[C@H]3[C@@H](C2=O)[C@]2(C(=O)Nc4c(C)cc(C)cc42)N2CCC[C@@H]32)sc(C)c1C,-2.2%,-19.0%,-8.5%,-2.1%
CN1CCC[C@@H]1Cc1c[nH]c2ccc(CCS(=O)(=O)c3ccccc3)cc12,-5.3%,/,/,/
OCCCc1nc2n(n1)C(c1ccccc1Cl)C=C(c1cccs1)N2 (configuration not stated),?,28.2µM*,-5.8%,2.0%
CN(/N=C/c1ccco1)C1=NS(=O)(=O)c2ccccc21,-5.4%,-0.4%,8.6%,12.0%
Cc1c(C)n(C)c2ccc(C(=O)NCCc3ccco3)cc12,5.6%,35.5µM*,46.6%,-18.5%
COc1ccccc1NC(=O)c1cc(=O)c2ccc(C)c(C)c2o1,-4.5%,-0.1%,-4.1%,/
NNC(=S)Nc1ccc(S(=O)(=O)N2CCOCC2)cc1,-12.4%,-2.7%,-13.2%,17.3%
NS(=O)(=O)c1ccc(N=Nc2ccc(=O)[nH]c2O)cc1,-16.6%,22.4µM*,3.9%,10.0%
COc1ccc(C(=O)NC(=S)NCc2ccco2)cc1,-4.2%,7.08µM*,52.6%,-21.3%
Cc1nc2scc(-c3ccco3)c2c(=O)n1/N=C/N(C)C,-9.6%,25.1µM*,/,-11.1%
O=C(O)c1ccc(N/N=C/c2ccc3c(c2)OCO3)cc1,?,-0.2%,25.1µM*,?
Cc1ccc2sc(N3CCN(C(=O)CCS(=O)(=O)c4ccc(F)cc4)CC3)nc2c1C,0.1%,-26.1%,?,/
O=C1CC(SCc2nc3ccccc3[nH]2)C(=O)N1c1ccc(F)cc1 (configuration not stated),2.9%,44.7µM*,-0.7%,?
Cc1sc(NC(=O)c2ccco2)nc1-c1ccc2c(c1)CC(C)N2C(=O)C1CC1 (configuration not stated),-13.3%,-34.1%,14.1µM*,9.1%
Cc1nc2sc3c(c2c(=O)n1NC(=O)CCBr)CCCC3,-15.8%,39.8µM*,?,2.4%
Cc1nnc(NCc2ccc(Cl)cc2)c2c1nnn2Cc1ccc(F)cc1,-4.9%,-0.4%,-5.9%,/
CC(C)N1CC(C(=O)Nc2ccccc2)CC1=O (configuration not stated),-5.5%,0.0%,0.0%,-1.7%
O=c1oc2cc([N+](=O)[O-])ccc2nc1/C=C(\O)c1cccc(Br)c1,-4.2%,-28.4%,4.0%,13.6%
COC(=O)c1sc(NC(=O)/C=C/c2ccc(C)o2)nc1C,43.1%,44.7µM*,20.6%,-24.7%
CN(C)c1ccc(-c2nc(NCCc3cnc[nH]3)c3ccccc3n2)cc1,/,/,-17.6%,/
Cc1ccc(N(CC2CO2)S(=O)(=O)c2ccc([N+](=O)[O-])cc2)cc1 (configuration not stated),-7.4%,31.6µM*,-16.5%,-1.5%
Cc1ccc(-c2noc(C3CCCN(C(=O)c4ccccc4Br)C3)n2)o1 (configuration not stated),-19.7%,?,51.5%,2.7%
CN1/C(=C/C2CC(=O)N(c3ccc([N+](=O)[O-])cc3)C2=O)C(C)(C)c2ccccc21 (configuration not stated),-7.8%,12.6µM*,-5.6%,-20.9%
SMILES,Tb PYK inh,Sm TGR block,FMDV inh,RE007 growth inh
O=C(CSc1c2c(nc3ccc(Cl)cc13)CCCC2)N1CCN(C(=O)c2ccco2)CC1,9.9%,/,25.1µM*,-0.3%
O=C(O)C1=C[C@@H](c2ccc3c(c2)OCO3)C[C@@H](OCc2ccc(CO)cc2)O1,-7.8%,23.3%,1.1%,10.5%
Cc1ccc(C(=O)Nc2cccc(-c3nc(CNC(=O)C4CCCCC4)c(C)o3)c2)s1,/,/,30.2%,/
CN(C)S(=O)(=O)c1cccc(-n2sc3ccccc3c2=O)c1,3.98µM*,?,21.7%,-11.1%
Cc1ccc2c(c1)Oc1ccc(NC(=O)CCl)cc1C(=O)N2,-6.0%,11.2µM*,14.1µM*,-9.9%
Cc1ccc2cc(CNC(C)CO)c(N3CCC(O)CC3)nc2c1 (configuration not stated),/,/,9.7%,/
Cc1ccc(NC(=S)Nc2cccc(S(=O)(=O)Nc3c(C)n(C)n(-c4ccccc4)c3=O)c2)cc1,-3.7%,50.1µM*,25.6%,-5.9%
COc1cccc(-c2csc(N3CCN(C(=O)Nc4ccccc4Cl)CC3)n2)c1,-14.3%,0.0%,5.3%,6.4%
O=C(CN1CCN(S(=O)(=O)c2ccc(F)cc2)CC1)c1ccc(O)c(O)c1,-28.7%,22.4µM*,-18.7%,-5.4%
COC(=O)c1c(OCc2cccnc2)cc(=O)n2c1CCN(C(=O)c1cccc(N(C)C)c1)CC2,/,/,8.9%,/
CCOC(=O)CNC(c1ccccc1)c1cc(Br)ccc1NC(=O)c1ccc(Cl)cc1 (configuration not stated),-4.1%,1.4%,?,/
O=C(OC1Cc2c(O)cc(O)cc2OC1c1cc(O)c(O)c(O)c1)c1cc(O)c(O)c(O)c1 (configuration not stated),/,/,-0.7%,/
COc1cccc(CNC(=O)COc2cc(=O)n(C)c3ccccc23)c1,1.1%,1.8%,-1.2%,/
CC(=O)N=c1sc2ccccc2n1C,-1.3%,-24.2%,10.2%,0.8%
CCc1nc2c(OCc3ccc(F)cc3)cccn2c1N(C)C(=O)COc1ccccc1,5.9%,/,31.6µM*,-18.9%[18.4 µM]
OC1CCN(Cc2ccc3c(c2)CN(C/C=C/c2ccco2)CCO3)CC1,/,/,-6.0%,/
Cc1nc2ccc(Br)cn2c1NC(C)(C)C,-4.3%,-7.1%,-3.7%,-3.4%
NC1=C(Cl)C(=O)c2ccc(S(N)(=O)=O)cc2C1=O,-5.6%,/,2.51µM*,-28.8%
O=C(c1ccccc1)c1cc2ccc(O)cc2oc1=O,?,-12.3%,54.6%,?
Cc1ccc(NC(=O)c2cc(N3C(=O)C=CC3=O)ccc2N2CCOCC2)cc1Cl,0.0%,0.708µM*,?,7.94µM*
COC(=O)c1c(NC(=O)CCl)sc(C(=O)N2CCOCC2)c1C,4.4%,31.6µM*,-22.2%,10.3%
CC(=O)Nc1ccc(S(=O)(=O)/N=C2\C(=O)c3ccccc3C([O-])=C2n2cc[n+](-c3ccccn3)c2)cc1,-6.4%,7.08µM*,7.9%,-22.8%
CC(=O)Nc1ccc(S(=O)(=O)N(C)CC(=O)OCC(=O)N2CCCCCC2)cc1,0.4%,5.7%,-12.4%,1.1%
O=S(=O)(Nc1nc2n(n1)C(c1ccc(F)cc1)C=C(c1ccccc1)N2)c1ccccc1 (configuration not stated),-11.6%,0.8%,-0.9%,/
N#Cc1sc2nc(C3CC3)cc(-c3ccccc3)c2c1N,-1.6%,8.8%,0.0%,-4.0%
SMILES,Tb PYK inh,Sm TGR block,FMDV inh,RE007 growth inh
O=C(CCl)Nc1cc(-c2ccccc2)nn1-c1ccccc1,12.2%,12.6µM*,-67.0%,-9.0%
O=C(c1ccc(Br)cc1)c1cc2ccc(O)cc2oc1=O,-11.4%,35.5µM*,22.9%,0.9%
O=C1OC(c2cccs2)=N/C1=C/c1ccc(-c2cccc(C(=O)O)c2)o1,-14.3%,22.4µM*,-0.9%,4.4%
Cc1ccc(NC2CC(=O)N(Cc3ccccc3)C2=O)cc1 (configuration not stated),1.6%,40.6%,10.1%,-17.1%
COC(=O)c1sc(N)c(C(=O)OC)c1Cn1ncc(Cl)c(Cl)c1=O,-12.0%,0.316µM*,?,1.0%
CCOc1ccccc1NC(=O)c1ccc(F)c(S(=O)(=O)N2CCN(c3ccc(F)cc3)CC2)c1,2.4%,3.7%,-21.3%,/
